Results reported in the supplement of paper PMC11383364.

The molecules below were run on SUM149 (assay: percent difference in area under dose-response curve of relative cell number, RPMI vs HPLM; higher = drug relatively more effective in HPLM than RPMI (negative = less effective in HPLM)). Settings: treatment time: 72 h; dose range: 10-point, 1 nM to 20 µM; media compared: RPMI vs HPLM.

Structure (SMILES)	percent difference in area under dose-response curve [%]
COc1ncc(-c2ccc3nccc(-c4ccnnc4)c3c2)cc1NS(=O)(=O)c1ccc(F)cc1F	-12.4
Cc1ccc(Nc2nccc(N(C)c3ccc4c(C)n(C)nc4c3)n2)cc1S(N)(=O)=O [Pazopanib]	5.29
O=S(=O)(N=Cc1c(O)ccc2ccccc12)c1cccs1	-2.44
Cc1ccc(C(=O)c2cc(O)c(O)c([N+](=O)[O-])c2)cc1 [Tolcapone]	-5.18
CN1CCCN(C(=O)c2cccc(-c3ccc(/C=C4/C(=O)Nc5ccc(Cl)cc54)o3)c2)CC1	-26.8
CN(C)C/C=C/C(=O)Nc1cc2c(Nc3ccc(F)c(Cl)c3)ncnc2cc1O[C@H]1CCOC1 [Afatinib]	2.93
CS(=O)(=O)N1CCc2c(-c3cnc(N)nc3)nc(N3CCOCC3)nc21	-3.59
CS(=O)(=O)CCNCc1ccc(-c2ccc3ncnc(Nc4ccc(OCc5cccc(F)c5)c(Cl)c4)c3c2)o1 [Lapatinib]	-5.33
CCC(C)SSc1ncc[nH]1 (configuration not stated)	3.05
C[C@H]1O[C@@H](O[C@H]2[C@@H](O)C[C@H](O[C@H]3[C@@H](O)C[C@H](O[C@H]4CC[C@@]5(C)[C@H](CC[C@@H]6[C@@H]5CC[C@]5(C)[C@@H](C7=CC(=O)OC7)CC[C@]65O)C4)O[C@@H]3C)O[C@@H]2C)C[C@H](O)[C@@H]1O [Digitoxin]	-8.01
CO[C@H]1/C=C\C=C(/C)C(=O)NC2=CC(=O)C(NCCN(C)C)=C(C[C@@H](C)C[C@H](OC)[C@H](O)[C@@H](C)/C=C(\C)[C@@H]1OC(N)=O)C2=O	-30.8
Cc1c(C(=O)Nc2ccc(N3C[C@@H](C)O[C@@H](C)C3)nc2)cccc1-c1ccc(OC(F)(F)F)cc1	-7
C/C=C1\NC(=O)[C@H]2CSSCC/C=C/[C@H](CC(=O)N[C@H](C(C)C)C(=O)N2)OC(=O)[C@H](C(C)C)NC1=O [Romidepsin]	-30.5
CCOC(=O)c1cnc2ccc(-c3cncc(NS(=O)(=O)c4ccccc4)c3)cn12	-8.07
CCOc1cc(N2CCC(O)CC2)ccc1Nc1ncc2c(n1)N(C)c1ccccc1C(=O)N2C	-8.79
CNCc1ccc(-c2[nH]c3cc(F)cc4c3c2CCNC4=O)cc1 [Rucaparib]	-14.3
COc1cc2c(cc1O)CC[C@@H]1[C@@H]2CC[C@]2(C)[C@@H](O)CC[C@@H]12 [2_Methoxyestradiol]	6.52
Cn1cnc2c(F)c(Nc3ccc(Br)cc3Cl)c(C(=O)NOCCO)cc21	-3.35
O=C(NOC[C@H](O)CO)c1ccc(F)c(F)c1Nc1ccc(I)cc1F	-8.94
CN1CC[C@H](c2c(O)cc(O)c3c(=O)cc(-c4ccccc4Cl)oc23)[C@H](O)C1 [Flavopiridol]	-2.56
Cn1c(=O)c(F)c(Nc2ccc(I)cc2F)c2c(=O)n(C[C@@H](O)CO)cnc21	-12.9
O=C(NCCCNc1nc(Nc2cccc(NC(=O)N3CCCC3)c2)ncc1I)c1cccs1	-9.09
